High-throughput results deposited in PubChem by The Scripps Research Institute Molecular Screening Center.
Only some compounds are listed: those with a hit (about 3.3% of all), similar ones and a draw of the others.
ABHD5-PLIN5 inh – inhibitors of human ABHD5-perilipin-5 interaction | actives 0.78% (n = 360,000) | inhibition, % at 4 µM | Split G. princeps luciferase complementation, luminescence, 4 h | AID 602281 | Q00G26+Q8WTS1;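 active means inhibition above the mean inhibition across every tested compound plus 3 SD, cut at about 22% in these data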;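 further: 0% = DMSO only wells and the 100% control is not disclosed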
TLR9-MyD88 inh – inhibitors of human TLR9-MyD88 binding; Q9NR96+Q99836; CHO BLA complementation TLR9-MyD88, CCF4 FRET ratio; inhibition, % at 4.98 µM; actives 0.21% (n = 340,000); AID 504734;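 active means inhibition above the mean over all tested compounds plus 3 SD, cut at about 21% in these data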;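 further: 0% = DMSO only wells and 100% = clavulanate BLA inhibitor control wells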
Target sequence (Q99836 whole entry, looked up): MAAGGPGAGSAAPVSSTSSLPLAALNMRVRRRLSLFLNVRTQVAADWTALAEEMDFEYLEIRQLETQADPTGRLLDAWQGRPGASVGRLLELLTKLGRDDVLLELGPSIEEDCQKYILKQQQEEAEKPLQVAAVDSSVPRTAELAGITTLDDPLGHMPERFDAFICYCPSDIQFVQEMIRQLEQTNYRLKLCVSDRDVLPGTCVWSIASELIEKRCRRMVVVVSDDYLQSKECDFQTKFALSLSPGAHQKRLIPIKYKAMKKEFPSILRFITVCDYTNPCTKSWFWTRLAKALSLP
Target sequence (Q9NR96 whole entry, looked up): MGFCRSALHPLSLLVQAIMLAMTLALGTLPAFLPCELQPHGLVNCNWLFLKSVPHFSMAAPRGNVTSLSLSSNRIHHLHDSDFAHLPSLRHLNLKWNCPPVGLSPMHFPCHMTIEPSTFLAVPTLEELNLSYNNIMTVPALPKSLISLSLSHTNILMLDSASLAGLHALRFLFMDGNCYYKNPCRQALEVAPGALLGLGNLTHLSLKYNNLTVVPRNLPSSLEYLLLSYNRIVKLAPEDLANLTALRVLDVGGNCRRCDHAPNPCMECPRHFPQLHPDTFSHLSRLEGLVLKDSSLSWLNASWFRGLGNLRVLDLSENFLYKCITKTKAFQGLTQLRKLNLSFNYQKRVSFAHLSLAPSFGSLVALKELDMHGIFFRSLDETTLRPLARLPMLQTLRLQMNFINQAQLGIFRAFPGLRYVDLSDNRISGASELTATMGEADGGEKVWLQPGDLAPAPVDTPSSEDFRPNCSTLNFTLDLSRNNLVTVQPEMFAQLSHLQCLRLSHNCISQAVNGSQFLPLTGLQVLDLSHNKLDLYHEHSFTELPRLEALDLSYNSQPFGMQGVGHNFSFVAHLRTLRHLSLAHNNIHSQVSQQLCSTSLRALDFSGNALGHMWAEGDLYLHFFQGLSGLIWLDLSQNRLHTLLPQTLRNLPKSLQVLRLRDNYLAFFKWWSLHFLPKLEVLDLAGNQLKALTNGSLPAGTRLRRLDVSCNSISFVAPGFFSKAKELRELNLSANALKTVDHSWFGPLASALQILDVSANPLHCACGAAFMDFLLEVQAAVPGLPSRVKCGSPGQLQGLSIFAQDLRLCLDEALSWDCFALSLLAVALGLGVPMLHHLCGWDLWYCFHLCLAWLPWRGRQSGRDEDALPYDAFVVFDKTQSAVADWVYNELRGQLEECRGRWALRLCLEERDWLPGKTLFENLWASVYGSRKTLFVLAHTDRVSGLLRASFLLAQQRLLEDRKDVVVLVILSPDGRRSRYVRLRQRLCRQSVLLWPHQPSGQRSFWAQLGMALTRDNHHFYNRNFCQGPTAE
PRMT1 FP inh – blocks human protein arginine methyltransferase 1; AID 652257; recombinant PRMT1, activity-based probe fluorescence polarization; actives 1.3% (n = 370,000); Q99873; inhibition, % at 2.79 µM;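 active means inhibition above about 21% made by adding two undisclosed values, limit read from the data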
NOD2 RIPK2 PPI – NOD2-RIPK2 protein interaction inhibition; actives 0.38% (n = 360,000); CHO BLA complementation NOD2-RIPK2, CCF4 ratio; inhibition, % at 4.98 µM; O43353; AID 624267; in the data active means inhibition above about 21%;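 further: 0% = vehicle only and 100% = reference blocker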
rCAG RNA binder – r(CAG) repeat RNA binding | TO-PRO-1 dye displacement fluorescence | inhibition, % at 3 µM | actives 1.3% (n = 370,000) | AID 651821;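 active means inhibition above the plate cutoff, the mean of all test compounds on that plate plus 3 SD, cut at about 35% in these data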;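 further: 0% = DMSO alone and 100% = 100 µM mitoxantrone as full dye displacement; higher means more dye released from RNA so lower well fluorescence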
TLR4-MyD88 BLA – TLR4-MyD88 interaction inhibition in cells. HeLa CL3-4 TLR4/MyD88 BLA complementation, FRET ratio. inhibition, % at 8.4 µM. actives 0.18% (n = 200,000); in the data active means inhibition above about 25%;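 further: 0% = vehicle and 100% = reference inhibitor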
ABHD5-PLIN5 conf – confirmation of human ABHD5-PLIN5 interaction inhibitors; shares compounds with ABHD5-PLIN5 inh; inhibition, % at 4 µM; biochemical ABHD5-PLIN5 interaction, luminescence; actives 67% (n = 2,200); AID 651612; in the data active means inhibition above about 23%;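 further: 0% = DMSO vehicle wells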
HNF4 counter – active in HNF4 split-luciferase counter-screen for ABHD5-PLIN5 inhibitors; inhibition, % at 4 µM; HNF4 dimerization, luminescence, biochemical; actives 77% (n = 2,200); shares compounds with ABHD5-PLIN5 inh;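 active means mean inhibition across replicate wells exceeding the computed hit threshold, cut at about 13% in these data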;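 further: light from luciferase halves that rejoin when HNF4 fusion proteins dimerize; 0% = DMSO only wells and the 100% control is not given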
NOD2-RIPK2 conf – confirmation of human NOD2-RIPK2 interaction inhibitors; AID 624370; shares compounds with NOD2 RIPK2 PPI; actives 70% (n = 1,200); inhibition, % at 4.98 µM; CHO cells, NOD2-RIPK2 BLA complementation, CCF4 FRET;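 active means mean inhibition across replicates above a set limit taken from the earlier primary screen, cut at about 21% in these data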;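 further: 0% = DMSO-only wells and the high end = clavulanate BLA-blocked wells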
BLA counter – NOD2-RIPK2 counterscreen BLA reporter activity; shares compounds with NOD2 RIPK2 PPI; inhibition, % at 4.98 µM; CHO BLA reporter, CCF4 FRET ratio; actives 57% (n = 1,200);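 active means mean inhibition above the low-control mean inhibition plus three low-control SD, cut at about 11% in these data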;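 further: 0% = DMSO only wells and 100% = clavulanate high control wells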
rCAG bind conf – r(CAG) RNA repeat binding, confirmation | actives 70% (n = 4,300) | TO-PRO-1 dye displacement fluorescence | AID 652065 | inhibition, % at 3 µM | shares compounds with rCAG RNA binder;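 active means inhibition above a per-plate cutoff, the mean inhibition of sample wells plus 3 SD, cut at about 35% in these data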;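 further: loss of TO-PRO-1 fluorescence as compound displaces dye from 1x1 AA loop RNA; 0% = DMSO only wells and 100% = 100 µM mitoxantrone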
dCAG dye counter – counter-screen for rCAG RNA binders: DNA CAG dye complex inhibitors; shares compounds with rCAG RNA binder; d(CAG) DNA oligo TO-PRO-1 dye displacement, fluorescence; inhibition, % at 3 µM; actives 94% (n = 4,300);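 active means inhibition above its plate's cutoff, the mean test-well inhibition plus 3 SD, cut at about 4.8% in these data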;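 further: 0% = DNA dye mix with DMSO and 100% = 100 µM mitoxantrone; hits displace the dye from DNA and so lower well fluorescence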
PRMT1 confirm – confirmation of human PRMT1 inhibitors; shares compounds with PRMT1 FP inh; recombinant His-PRMT1, activity-based probe fluorescence polarization; inhibition, % at 2.79 µM; actives 42% (n = 3,300); AID 687036;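 active means mean inhibition across replicates above the hit cutoff derived for the earlier primary screen, cut at about 22% in these data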
* = called active by the depositor; x = not tested or not shown.

SMILES	ABHD5-PLIN5 inh	TLR9-MyD88 inh	PRMT1 FP inh	NOD2 RIPK2 PPI	rCAG RNA binder	TLR4-MyD88 BLA	ABHD5-PLIN5 conf	HNF4 counter	PRMT1 confirm	others
CC1(C(=O)O)CCCN(C(=O)c2cccnc2Oc2ccccc2)C1 (centres undefined)	3.4	x	-1.1	-11.4	1.0	x	x	x	x
CCOc1ccc2[nH]c(=O)c(CN(Cc3ccco3)C(=O)c3ccc(Br)cc3)cc2c1	30.2*	2.1	35.9*	12.1	11.0	-12.1	89.2*	92.5*	0.0
O=C1N2CCCc3cccc(c32)C12Nc1ccccc1S2 (centres undefined)	61.1*	2.8	39.7*	15.3	-1.4	0.8	-4.0	-4.3	22.9*
C=C1C(=O)C23C(O)C1CCC2C12COC3(O)C(O)C1C(C)(C)CCC2O (centres undefined)	96.0*	x	28.9*	3.0	-0.7	x	88.1*	105.9*	41.3*
O=C1C=CC(=O)N1c1ccc2c(c1)Cc1cc(F)ccc1-2	26.0*	4.3	86.7*	22.7*	2.0	x	41.6*	70.6*	82.9*	NOD2-RIPK2 conf=64.2*;BLA counter=15.6*
C/C=C(/CCC1NCCc2c1[nH]c1ccccc21)[Si](C)(C)C (centres undefined)	-10.6	13.7	-4.1	1.4	4.3	x	x	x	x
CCCCOc1ccc(S(=O)(=O)N2CCN(C)CC2)cc1	-2.5	-12.2	-1.5	1.7	0.1	x	x	x	x
CN1\C(=C/C=C/C=C/C=[N+](C)C)C(C)(C)c2ccccc21	24.2*	4.0	32.9*	-3.9	-337.0	-11.4	48.7*	38.3*	43.2*
CN=CC1=C(O)c2ccccc2C1=O	0.0	-9.6	-1.3	-0.5	-1.1	-5.6	x	x	x
O=C(NNc1ccccc1)/C(=C\c1cccnc1)NC(=O)c1ccccc1	0.0	-9.3	0.5	-4.1	1.8	x	x	x	x
O=C(Nc1ccc([N+](=O)[O-])cc1)c1ccccc1F	9.2	-3.1	-2.5	-6.7	0.2	6.6	x	x	x
O=C1S/C(=C\C=C\c2ccco2)C(=O)N1c1ccccc1	37.1*	-8.5	39.8*	-5.1	40.7*	-9.6	28.2*	36.3*	8.7	rCAG bind conf=18.2;dCAG dye counter=11.5*
COCCN(Cc1nnc(-c2cccs2)o1)C(=O)CN1C(=O)NC2(CCCCC2)C1=O	9.1	-1.4	7.2	-4.2	2.0	x	x	x	x
COc1cccc(/C=C/C(=O)NNC(=O)c2ccccc2)c1OC	3.2	-2.1	-6.9	-0.9	-0.5	x	x	x	x
CC1OC(Nc2ccc(N=Nc3ccccc3)cc2)C(O)C(O)C1O (centres undefined)	-0.5	-3.0	-0.9	-2.2	-2.9	8.4	x	x	x
O=C1C=C(C2OC(CO)C(O)C2O)C(=O)N1 (centres undefined)	68.5*	-0.5	70.0*	0.2	0.5	x	47.7*	103.5*	71.3*
O=C1C=CC2=C3c4cc(O)c(O)cc4CC3(O)COC2=C1O (centres undefined)	27.7*	-6.2	56.5*	-7.5	43.4*	x	64.2*	32.6*	x	rCAG bind conf=62.8*;dCAG dye counter=33.8*
Cc1sc(C(C2C(=O)CC(C)(C)CC2=O)C2C(=O)CC(C)(C)CC2=O)cc1[N+](=O)[O-]	56.5*	9.2	25.9*	8.1	17.7	11.5	91.9*	88.9*	44.7*
CC1=CC(=O)C=CC1=Nc1ccc(N(C)C)cc1	86.4*	x	66.6*	-10.7	13.5	x	98.0*	113.4*	41.4*
CC1=C(C(=O)Nc2cc(C(=O)N3CCC(C)CC3)ccc2C)SCCO1	-4.4	4.7	0.8	-10.7	-7.7	x	x	x	x
Cc1cc(S(=O)(=O)c2ccc(Cl)cc2)nc(S(=O)(=O)c2ccc(Cl)cc2)c1C#N	79.2*	16.0	60.5*	50.4*	17.6	x	95.1*	105.0*	47.6*	NOD2-RIPK2 conf=68.3*;BLA counter=17.9*
O=C(OCC(=O)N1N=C(c2ccc(Cl)cc2)CC1c1ccco1)c1cccnc1 (centres undefined)	49.3*	-11.2	39.6*	-2.5	24.0	x	29.4*	26.5*	8.2
CCOc1cc(C(c2c(O)nc(SC)[nH]c2=O)c2c(O)nc(SC)[nH]c2=O)ccc1O	32.1*	x	49.3*	-16.6	-40.2	x	89.3*	76.8*	41.2*
CCN1CCCC1CNC(=O)c1cc2cc(F)ccc2[nH]1 (centres undefined)	-6.9	1.0	-1.0	-10.5	4.0	x	x	x	x
C=CCn1cccc(/C=C/C(=O)c2ccc(C(C)(C)C)cc2)c1=S	46.4*	1.0	26.6*	7.1	6.2	13.6	74.7*	89.6*	0.6
SMILES	ABHD5-PLIN5 inh	TLR9-MyD88 inh	PRMT1 FP inh	NOD2 RIPK2 PPI	rCAG RNA binder	TLR4-MyD88 BLA	ABHD5-PLIN5 conf	HNF4 counter	PRMT1 confirm	others
COc1cc(-c2nnc(SCC(=O)N3C(C)CCCC3C)o2)cc(OC)c1OC (centres undefined)	x	x	-5.1	x	-1.7	x	x	x	x
Cc1ccccc1NC(=O)Cc1nc(CSc2nnc(-c3ccc4c(c3)OCO4)o2)cs1	0.3	-3.5	-0.1	7.3	-1.2	3.0	x	x	x
COc1ccc(-c2ccc(CCC(=O)O)o2)cc1	60.5*	8.0	57.5*	-8.2	2.2	-12.4	13.7	64.5*	5.5
O=c1c2ccccc2sn1-c1ccc(Cl)cc1	48.1*	18.7	89.7*	11.6	2.2	x	75.9*	117.5*	86.0*
Cc1ccc(C2CC(c3ccccc3)=NN2C(=S)Nc2ccccc2)o1 (centres undefined)	41.8*	1.1	50.6*	48.3*	5.9	8.2	5.4	2.5	0.0	NOD2-RIPK2 conf=1.7;BLA counter=-3.7
O=C(O)CCc1ccc(-c2ccc(Br)cc2)o1	29.0*	-3.2	62.3*	-3.8	5.3	-13.7	24.0*	71.2*	62.2*
Cc1[nH]n(-c2ccccc2)c(=O)c1Sc1ccc(Cl)cc1	-9.1	-6.7	4.0	-3.6	4.2	4.6	x	x	x
COC(=O)c1c(NC(=O)c2ccccc2C(=O)O)sc2c1CCCC2	1.9	0.9	5.5	0.2	24.4	x	x	x	x
